# L3MBTL1 inh = inhibitors of human L3MBTL1; AID 485360; 230,000 tested, 0.66% active; AlphaScreen L3MBTL1–H3K9me1 peptide binding; Potency, µM (series often up to 57.1 µM), inactives show top-dose activity, negative = inhibition, hits mostly inhibitors; Q9Y468; note: % is set by controls: 0 for no effect and ±100 for the full control effect; nearly all actives have a fitted effect of over 60% in size
#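 L3MBTL1 (50 nM) pre-complexed 30 min with biotinylated H3(1-15)K9me1 peptide (75 nM), then compounds added for 30 min at room temperature; AlphaScreen streptavidin donor/nickel chelate acceptor beads (10 ug/mL final) read after 30 min dark incubation.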
# BAZ2B inh = BAZ2B (human) inhibition; Potency, µM (series often up to 114 µM), inactives show top-dose activity change, negative = inhibition, hits mostly inhibitors; 360,000 tested, 4.4% active; AlphaScreen BAZ2B-H3K14Ac peptide displacement; AID 504333; note: % is set by controls: 0 for no effect and ±100 for the full control effect; nearly all actives have a fitted effect of over 60% in size
#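 BAZ2B (50 nM) with biotin-H3(5-23)K14Ac peptide (50 nM) in PBS pH 7.4, 0.01% Tween-20, preformed 30 min, then compound 30 min at room temperature; top concentration 110uM. AlphaScreen streptavidin donor/nickel chelate acceptor beads (10 ug/mL final), 20 min dark, signal read.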
# G9a inh = blocks human histone lysine methyltransferase G9a. Q96KQ7. G9a H3K9 monomethylation, AlphaScreen, 2 h. Potency, µM (doses to about 102 µM), for inactives: at the highest dose activity, negative = inhibition, most hits filed as inhibitors. 350,000 tested, 8.8% active. AID 504332; note: % is set by controls: 0 for no effect and ±100 for the full control effect; nearly all actives have a fitted effect of over 75% in size
# Target sequence (Q96KQ7 913-1193 limits assumed): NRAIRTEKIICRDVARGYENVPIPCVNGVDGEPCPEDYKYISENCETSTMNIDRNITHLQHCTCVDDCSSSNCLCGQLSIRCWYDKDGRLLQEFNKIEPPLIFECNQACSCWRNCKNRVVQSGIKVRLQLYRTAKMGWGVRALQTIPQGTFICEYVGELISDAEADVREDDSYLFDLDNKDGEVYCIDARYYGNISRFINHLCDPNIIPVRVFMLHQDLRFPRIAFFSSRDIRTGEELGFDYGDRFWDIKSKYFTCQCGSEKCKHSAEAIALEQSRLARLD
#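 AlphaScreen detection with an anti-monomethyl H3K9 antibody quantified product after a 2 h room-temperature reaction containing 500 nM biotinylated H3K9 peptide, 20 µM SAM and 20 nM enzyme, which had been preincubated 15 min with compound.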
# Sfp PPTase inh = Sfp phosphopantetheinyl transferase inhibition; Q9F4F7; Biochemical Sfp PPTase activity, qHTS; AID 1490; 310,000 tested, 3.5% active; Potency, µM, without a hit: largest response in the series, negative = inhibition, actives largely listed as inhibitors;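 note: the enzyme is Sfp with the accession as filed and its product quenches rhodamine fluorescence; 0% = enzyme reaction without inhibitor and -100% = no enzyme wells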
#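 Compounds were incubated with enzyme (final 15 nM) for 15 min at room temperature before substrate addition started the reaction. Fluorescence at 525 nm excitation, 598 nm emission was recorded immediately and after 30 minutes.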
# JMJD2A Tudor inh = JMJD2A Tudor domain (human) inhibition; AlphaScreen JMJD2A-Tudor / H3K4me3 peptide binding; Potency, µM (highest dose often 114 µM), inactives show at the highest dose activity change, negative = inhibition, hits mostly inhibitors; 390,000 tested, 4.4% active; AID 504339; note: % is set by controls: 0 for no effect and ±100 for the full control effect; nearly all actives have a fitted effect of over 50% in size
# HP1b binding inh = blocks HP1-beta chromodomain binding to methylated histone tails | 390,000 tested, 0.56% active | AlphaScreen HP1-beta / biotin-H3K9me3 peptide binding | Potency, µM (top dose mostly 114 µM), for inactives: top-dose activity change, negative = inhibition, hits mostly inhibitors | P83916; note: nearly all actives have a fitted effect of over 70% in size
# Target sequence (P83916 whole entry, looked up): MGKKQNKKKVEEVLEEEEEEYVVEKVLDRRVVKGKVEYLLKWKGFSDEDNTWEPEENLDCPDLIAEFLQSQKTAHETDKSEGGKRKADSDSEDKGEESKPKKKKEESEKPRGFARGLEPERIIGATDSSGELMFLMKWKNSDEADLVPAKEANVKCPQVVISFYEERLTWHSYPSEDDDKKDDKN
#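 Compound inhibition of the preformed complex between 50 nM HP1-beta and 50 nM biotinylated H3K9me3 peptide was read by AlphaScreen. Buffer was PBS pH 7.4 with 0.01% Tween-20. Incubations ran 30 min at room temperature, with 10 ug/mL donor/acceptor beads.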
# * = called active by the depositor; ? = inconclusive; nt = no result given; ! = a repeat was not active; [ ] = another dose, or the depositor's remark. Hits are enriched below; roughly 12% of the tested compounds scored in any of these assays. Calls come from the whole dose curve; as a rule, active = well fitted curve in the direction sought with a large enough effect; inconclusive = small, poorly fitted or top-dose-only effect, or another doubt; inactive = no such curve, though single readings can be large; an effect the other way counts as inactive or inconclusive. Potency is the fitted concentration of half-maximal effect.
SMILES,L3MBTL1 inh,BAZ2B inh,G9a inh,Sfp PPTase inh,JMJD2A Tudor inh,HP1b binding inh
CC(C)Oc1ccc2c(=O)c3cc(C(=O)O)ccc3oc2c1,nt,nt,nt,9%,nt,nt
Cc1cc(=O)oc2c(C(=O)/C=C\c3cccs3)c(O)ccc12,-5%,?,45µM*,?,?,-24%
N[C@H](C(=O)O)c1ccc(O)c(C(=O)O)c1,nt,nt,34%[59 µM],20µM*,nt,nt
[O-][N+]1=C(c2cccs2)CN(O)C1,2%,?,15%,17%,-14%,22%
Brc1ccccc1CN1CCN(Cc2c[nH]c3ccccc23)CC1,nt,nt,nt,nt,0.79µM*,40µM*
CCOC(=O)c1c(C)nc2c(c1-c1ccc(OC)c(OC)c1)C(=O)c1ccccc1-2,1%,-6%,-7%,6%,-17%,7%
COc1ccc(C2(SCC(N)C(=O)O)c3ccccc3-c3ccccc32)cc1 (stereo unspecified),nt,nt,nt,nt,-29%,9%
COc1ccc(Cc2nnc(NC(=O)CS(=O)(=O)Cc3ccccc3)s2)cc1,nt,nt,nt,nt,-5%,38%
O=C(Cc1ccc(Cl)cc1Cl)Nc1cccc(S(=O)(=O)Nc2ccccc2F)c1,9%,?,1.6µM*,8.9µM*,?,?
Cc1ccc(C2C3=C(CC(C)(C)CC3=O)Nc3[nH]c(=S)[nH]c(=O)c32)cc1 (stereo unspecified),-4%,?,?,14µM*,89µM*,29%
COc1cc(CN2CCN(c3ncccn3)CC2)cc(OC)c1,6%,1%,nt,0%,-11%,25%
Cc1ccc(C(=O)NCCc2n[nH]c(=S)n2C)cc1,4%,-1%,?,3%,?,32%
CC(=O)Nc1sc2c(c1C(N)=O)CCCC2,4%,-6%,-1%[12.7 µM],30%,-5%[57.1 µM],48%
O=C(O)CC(C(=O)O)N1C(=O)/C(=C/c2ccc(-c3nc4ccccc4s3)o2)SC1=S (stereo unspecified),4.5µM*,50µM*,5µM*,8.9µM*,50µM*,28µM*
COc1cc(N=Nc2c(O)c3ccccc3[nH]c2=O)c(OC)cc1N=Nc1ccccc1,-29%,?,45µM*,-8%,?,?
COc1ccc(C(=O)Nc2ccnn2C2CCN(Cc3ccccn3)CC2)cc1,nt,-25%[57.1 µM],50µM*,-2%,-10%,20%
Cc1ccc2[nH]c(C(=O)N3CCOCC3)cc2c1,3%,-3%,nt,-6%,-12%,28%
CC1(C)C2CCC(C2)C1(C)NC(=O)CN1CCN(Cc2ccccc2)CC1 (stereo unspecified),-8%,28µM*,5.6µM*,?,1.4µM*,16µM*
Cc1ccc(C)c(-c2cc(C(=O)NC3CC3)c3ccccc3n2)c1,nt,-25%,45µM*,-5%,-24%,20%
COc1ccccc1C(CNC(=O)c1ccc(-c2ccccc2Cl)o1)N1CCCC1 (stereo unspecified),-1%,-36%,14%[0.501 µM],nt,?,2%
CCOC(=O)C1CCCN(Cc2ccccc2OCC)C1 (stereo unspecified),-1%,?,?,-12%,5.6µM*,?
COc1ccc(C2Nc3ccccc3C(=O)N2Cc2ccccn2)cc1COc1ccc(NC(C)=O)cc1 (stereo unspecified),nt,nt,nt,nt,56µM*,nt
O=C(O)c1c(C(=O)N2N=C3/C(=C/c4ccccc4)CCCC3C2c2ccccc2)cccc1[N+](=O)[O-] (stereo unspecified),-3%,?,50µM*,-26%,-21%,16%
CCC1CCCCN1S(=O)(=O)c1ccc(NC(=O)c2nc(S(C)(=O)=O)ncc2Cl)cc1 (stereo unspecified),nt,-23%[57.1 µM],40µM*,25µM*,-29%,-18%[57 µM]
NNc1nc(-c2ccccc2)cs1,-10%,?,22µM*,-12%,?,12%
SMILES,L3MBTL1 inh,BAZ2B inh,G9a inh,Sfp PPTase inh,JMJD2A Tudor inh,HP1b binding inh
COc1cccc(N2CC(C(=O)Nc3c(C(N)=O)oc4ccccc34)CC2=O)c1 (stereo unspecified),2%,7%,6%,nt,-9%,15%
Cc1ccccc1-c1nn[nH]n1,nt,2%,-10%,18%,-23%,26%
COc1ccc(C2=NN(CC(=O)NCCCN(C)c3ccccc3)C(=O)CC2)cc1,nt,?,?,nt,?,-13%
COc1cccc(CSc2nc(-c3ccccc3F)nc3c2Cc2c(CO)cnc(C)c2O3)c1,nt,-14%,-5%[59 µM],nt,1%,46%
Nc1nc(-c2ccc([N+](=O)[O-])cc2)cc(=O)[nH]1,nt,nt,nt,nt,-14%,25%[57 µM]
C#CC[N+]1(CC#Cc2ccccc2)CCCC1,14%,-4%,-6%[0.501 µM],-10%,-14%,26%
O=C1CCc2cc(S(=O)(=O)Nc3ccncc3)ccc2N1,nt,nt,nt,nt,-24%,nt
C#CCOCCOCCOCCNc1nc(N2CCN(C(=O)[C@H](CCC(=O)O)n3cc(C(N)Cc4ccc(O)cc4)nn3)CC2)nc(N2CCN(C(=O)[C@H](Cc3cc4ccccc4[nH]3)n3cc(C(N)CC(C)C)nn3)CC2)n1 (stereo partly specified),?,79µM*,5%[12.7 µM],9%,nt,nt
COc1ccc(C#Cc2c(-c3ccccc3)n(C)c3ccccc23)cc1,24%,nt,nt,nt,30%,178%
COc1cc(COCC(O)CN2C(C)CCCC2C)cc(OC)c1OC (stereo unspecified),2%,9%,25%,12%,-13%,60%
CCc1c(C)sc(NC(=O)CC#N)c1C#N,nt,-31%,-27%[2.33 µM],32µM*,?,-4%
Cc1nn(-c2ccccc2)c(Cl)c1C1C(C#N)=C(N)Oc2c1c(C)nn2-c1ccccc1 (stereo unspecified),-13%,?,nt,0%,?,-5%
COc1ccc(CNS(=O)(=O)c2csc(C(N)=O)c2)cc1OC,nt,-8%,6%[59 µM],15%,32µM*!,26%
COc1ccccc1C1C(C(=O)c2cc3ccccc3o2)=C(O)C(=O)N1CCN1CCOCC1 (stereo unspecified),nt,?,8.9µM*,-22%,89µM*,27%
COc1ccc2cc(CCNS(=O)(=O)c3ccc(C)cc3)c(=O)[nH]c2c1,nt,-5%,5%[59 µM],nt,-7%,10%

# Screening data from PubChem BioAssay.
